Measured values as given in PubChem BioAssay (NCI).
The panel holds about 83,000 compounds, 20% with a hit somewhere; the sample as a whole holds those more often.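 In brief: 96-well plates, 48 h treatment, single concentration, percent growth endpoint.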 Values without a mark were called inactive. The source made the active and inactive calls. Rule for the calls: active = growth percent below 10; inactive = the rest.

Legend:
Test in all cases: NCI-60 one-dose screen, 48 h (100 = growth as untreated, 0 = no growth, -100 = all killed)
Details in all cases: 10 µM unless noted
[1] = tested on: NCI-H23 lung
[2] = tested on: NCI-H226 lung
[3] = tested on: NCI-H322M lung
[4] = tested on: HOP-62 NSCLC
[5] = tested on: NCI-H460 lung
[6] = tested on: HOP-92 NSCLC
[7] = tested on: NCI-H522 lung
[8] = tested on: A549/ATCC NSCLC
[9] = tested on: 786-0 renal
[10] = tested on: COLO 205 colon

Structure (SMILES)	growth [1]	growth [2]	growth [3]	growth [4]	growth [5]	growth [6]	growth [7]	growth [8]	growth [9]	growth [10]
CC(C)=CCC[C@H](C(=O)O)[C@@H]1CC[C@]2(C)C3=C(CC[C@@]12C)[C@@]1(C)CC[C@H](O)C(C)(C)[C@@H]1CC3	106%	109%	84.2%	97.3%	109%	101%	60.8%	81.8%	92%	120%
CC(=O)O[C@H](C[C@H](C(C)C)N(C)C(=O)[C@@H](NC(=O)[C@H]1CCCCN1C)C(C)C)c1nc(C(=O)N[C@@H](Cc2ccccc2)C[C@H](C)C(=O)O)c(CCOCc2ccccc2)s1	24.3%	-56.8% (active)	33.5%	29.6%	5.98% (active)	5.5% (active)	-47.4% (active)	13%	7.14% (active)	-42% (active)
O=C1C(=Cc2cn(Cc3ccccc3)c3ccccc23)C(=O)N(Cc2ccccc2)C(=O)N1Cc1ccccc1	87.8%	-49.4% (active)	105%	85.5%	36%	90.9%	87.6%	80.1%	93.3%	26.4%
COc1ccc(C/C(C)=C(\c2ccc(OCCN3CCOCC3)cc2)c2ccc(OC(=O)Cc3ccccc3)cc2)cc1	-18.3% (active)	-26.6% (active)	-8.3% (active)	-74.1% (active)	-73.3% (active)	-76.7% (active)	-87.6% (active)	0.132% (active)	-94.7% (active)	-90.1% (active)
Clc1cccc(NCOOC2(OOCNc3cccc(Cl)c3)CCCCCC2)c1	69%	102%	96.2%	87.4%	102%	57.5%	81.6%	92.8%	47.3%	113%
O=C(Nc1ccc(O)cc1)C(Cl)(Cl)Cl	101%	101%	102%	104%	105%	105%	91.2%	98.4%	95.2%	102%
[Cl][Hg][c]1cc[c]([Hg][Cl])o1	63.5%	99.1%	96.9%	72.9%	68.6%	-29.1% (active)	2.99% (active)	88.4%	-74.8% (active)	6.94% (active)
C[C@]12CC[C@@H]3c4ccc(Oc5nc(N6CC6)nc(N6CC6)n5)cc4CC[C@H]3[C@@H]1CCC2=O	31.6%	48.7%	44.2%	11.7%	-33.8% (active)	104%	31.5%	24.9%	32.4%	32.5%
C/C(=C\c1ccn(-c2ccccc2N)n1)[C@@H]1C[C@@H]2O[C@]2(C)CCC[C@H](C)[C@H](O)[C@@H](C)C(=O)C(C)(C)[C@@H](O)CC(=O)O1	20.4%	33.8%	16.6%	41.7%	14.9%	77.4%	11.7%	24.8%	17.8%	-4.12% (active)
C1CCC([PH+](C2CCCCC2)C2CCCCC2[PH+](C2CCCCC2)C2CCCCC2)CC1.[Au].[CH-]1CCCCC1CC1CCCC[N-]1 (stereo not given)	-46.3% (active)	-50.6% (active)	-42% (active)	-30.6% (active)	-56.4% (active)	-34.4% (active)	-40.7% (active)	-44.4% (active)	-89.6% (active)	-47.7% (active)
CC(C)(NC(=O)O[C@@H]1CN2CCC1CC2)c1csc(-c2ccc(F)cc2)n1	96.3%	89.9%	98.9%	99.4%	101%	98%	95.4%	101%	99.3%	111%
CCNc1nc(Cl)nc(NCC)n1	111%	90.4%	100%	93%	102%	65.1%	105%	85.7%	108%	102%
COc1cc2ncnc(Nc3ccc(F)c(Cl)c3)c2cc1OCC(=O)N1CCN(C)CC1	98.1%	102%	26.6%	96.9%	104%	75.1%	39.2%	76.9%	70.9%	104%
CCCCCC1(CCBr)C(=O)NC(=O)NC1=O	109%	104%	118%	107%	108%	85.1%	100%	98.3%	95.9%	110%
CCCCCCC(=O)NC1=C(N2CC2)C(=O)C(NC(=O)CCCCCC)=C(N2CC2)C1=O	33.6%	75%	79.5%	47.2%	24%	65.3%	39.2%	42.3%	33.6%	3.58% (active)
COC(=O)[C@@H](C)C[C@H](Cc1ccc(F)cc1)NC(=O)c1csc([C@@H](C[C@H](C(C)C)N(C)C(=O)[C@@H](NC(=O)[C@H]2CCCCN2C)C2CC2)OC(C)=O)n1	36%	43.2%	39.7%	12.2%	7% (active)	46.6%	-15.2% (active)	20.1%	13.5%	-73.1% (active)
COc1ccc2c(c1)c(-c1nc(-c3cn(C)c4ncccc34)cs1)cn2CCN1CCOCC1	40.2%	43%	62.3%	12.5%	23.9%	31.3%	19.9%	30.5%	44.4%	33.2%
C/C(=C\c1ccn(-c2ccc(N)cc2C(F)(F)F)n1)[C@@H]1C[C@@H]2O[C@]2(C)CCC[C@H](C)[C@H](O)[C@@H](C)C(=O)C(C)(C)[C@@H](O)CC(=O)O1	19.9%	59.4%	23.4%	24.5%	9.25% (active)	57%	0.465% (active)	9.78% (active)	16.4%	-6.04% (active)
CCC1(C(C)C)C(=O)NC(=S)NC1=O	117%	90.5%	106%	102%	102%	91.5%	105%	95.7%	108%	123%
CN[C@@]1(c2ccccc2Cl)CCCC[C@@H]1NCC1CCCO1 (stereo not given in full)	97.4%	97.8%	94.1%	97.4%	110%	92%	91.3%	98%	97.7%	109%
CC(C)[C@]12O[C@H]1[C@@H]1O[C@]13[C@]1(O[C@H]1C[C@H]1c4c(C(=O)c5ccccc5)oc(OC(=O)c5ccccc5)c4CC[C@@]13C)[C@@H]2O	-14.9% (active)	-12.8% (active)	9.46% (active)	-0.399% (active)	9.07% (active)	-9.38% (active)	-39.6% (active)	1.72% (active)	1.31% (active)	-57% (active)
Brc1ccc2c(c1)c(-c1nc(-c3c[nH]c4ncccc34)cs1)cn2CCN1CCOCC1	71.8%	60.2%	72.1%	60.4%	63.2%	52.2%	76.1%	61.7%	67.5%	64.3%
COC1=CC(=O)O[C@@H](/C=C/c2ccc3c(c2)OCO3)C1	117%	92.8%	97.5%	112%	118%	60.9%	98.3%	97%	112%	125%
CC(=O)Nc1ccc(NC(=O)c2ccc([As](O)O)cc2)cc1	103%	116%	118%	131%	104%	112%	-2.06% (active)	114%	107%	108%
CC(=O)O[C@H]1C(=O)[C@@]2(C)[C@H]([C@H](OC(=O)c3ccccc3)[C@]3(O)C[C@H](OC(=O)[C@H](OC(=O)OC[C@H]4COC(C)(C)O4)[C@@H](NC(=O)c4ccccc4)c4ccccc4)C(C)=C1C3(C)C)[C@]1(OC(C)=O)CO[C@@H]1C[C@@H]2O	21.6%	55.5%	14.9%	21.7%	4.16% (active)	53.4%	5.12% (active)	12.5%	20.2%	-15.1% (active)
CN1C(=O)C23CC4(C56CC78SSC(CO)(C(=O)N7C5Nc5ccccc56)N(C)C8=O)c5ccccc5NC4N2C(=O)C1(CO)SS3 (stereo not given)	-72.9% (active)	-100% (active)	-94.5% (active)	-86.4% (active)	-89.4% (active)	-99% (active)	-85.9% (active)	-88.5% (active)	-97.4% (active)	-87.8% (active)
